# Test results as given in PubChem BioAssay.
# Activity calls are given as the source filed them.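 Rule for the calls, unless noted: active = thallium flux through the channel raised or lowered by more than 3 SD from vehicle-only wells, actives on both sides; inactive = the rest.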
# Legend:
# F380Y = experiment: modulators of BK channel variants, profiling panel, selectivity assay, cell-based, U2OS BacMam, thallium flux, beta subunits (AID 1259406); conditions: at 30 µM;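 note: initial slope of Thallos dye fluorescence rise after thallium is added; log ratio against the mean of 0.3% DMSO vehicle wells on the same plate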
# F380Y/beta1 = experiment: as above; conditions: at 30 µM
# [1] = UWB1.289 ovarian carcinoma cell growth inhibition, synergistic combos for chromothripsis tumors, BGB or cisplatin combos (AID 1671456; in the data active = inhibition above about 80%;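 note: cells exposed to compound for four days; 0% = vehicle DMSO and 100% = killing by high DMSO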); conditions: UWB1.289 ovarian carcinoma cells, stronger effect = higher value
# [2] = LFS_MB_2R medulloblastoma cell growth inhibition, synergistic combos for chromothripsis tumors, cisplatin combos (AID 1671457; in the data active = inhibition above about 80%;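 note: cells exposed to compound for four days before readout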); conditions: LFS_MB_2R medulloblastoma cells, stronger effect = higher value
# [3] = MDA-MB-436 breast carcinoma cell growth inhibition, synergistic combos for chromothripsis tumors, BGB or cisplatin combos (AID 1671458; call rule not given here;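 note: cells exposed for 96 hours; 0% = vehicle DMSO and 100% = killing by high DMSO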); conditions: MDA-MB-436 breast carcinoma growth inhibition, drug combinations, stronger effect = higher value
# [4] = UWB1.289_BRCA1 ovarian cancer growth, cell-based, BGB or cisplatin combinations (AID 1671459; in the data active = inhibition above about 80%); conditions: UWB1.289 BRCA1 ovarian carcinoma, drug combinations, stronger effect = higher value
# [5] = human astrocyte viability loss, single and combined drugs, cytotoxicity control for chromothriptic childhood tumor combination screen, cell-based, BGB or cisplatin IC20 combos (AID 1671460; in the data active = inhibition above about 80%;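 note: cells exposed to compounds for 96 hours before viability readout; 0% = vehicle and 100% = killing control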); conditions: Human astrocytes, drug combinations, stronger effect = higher value
# [6] = growth inhibition of BT084 medulloblastoma cells, cell-based, ICGC_MB145, cisplatin and BGB IC40 combos (AID 1671461; in the data active = inhibition above about 80%;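 note: cells exposed to drugs for 96 hours; 0% = vehicle DMSO and 100% = high DMSO full killing control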); conditions: drug combinations, stronger effect = higher value
# [7] = growth inhibition of RCMB18 medulloblastoma cells, cell-based, cisplatin and BGB IC40 combos (AID 1671462; in the data active = inhibition above about 80%;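 note: cells exposed to compound for four days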); conditions: stronger effect = higher value
# [8] = growth inhibition of CRL1545 osteosarcoma cells, cell-based, cisplatin and BGB IC20 combos (AID 1671464; in the data active = inhibition above about 80%;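 note: cells exposed to compound for 96 hours before readout; 0% = vehicle DMSO and 100% = high DMSO killing control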); conditions: stronger effect = higher value
# [9] = measured here: combination with cisplatin, at 0.5 µM
structure (smiles),measurement,setting,value
Cc1ccsc1C(=CCCN1CCC[C@@H](C(=O)O)C1)c1sccc1C,log fold change Tl+ flux,F380Y,0.0491 (inactive)
same,log fold change Tl+ flux,F380Y/beta1,0.0426 (inactive)
CCc1c(C)[nH]c2c1C(=O)C(CN1CCOCC1)CC2 (stereo unspecified),log fold change Tl+ flux,F380Y,0.0409 (inactive)
same,log fold change Tl+ flux,F380Y/beta1,0.015 (inactive)
Nc1ccn([C@H]2CC[C@@H](CO)O2)c(=O)n1,log fold change Tl+ flux,F380Y,0.0263 (inactive)
same,log fold change Tl+ flux,F380Y/beta1,0.0264 (inactive)
O=C(O)CCNC(=O)c1ccc(N=Nc2ccc(O)c(C(=O)O)c2)cc1,log fold change Tl+ flux,F380Y,-0.00418 (inactive)
same,log fold change Tl+ flux,F380Y/beta1,-0.0255 (inactive)
CC(=O)Oc1ccccc1C(=O)Nc1ncc([N+](=O)[O-])s1,log fold change Tl+ flux,F380Y,-0.199 (active)
same,log fold change Tl+ flux,F380Y/beta1,0.0346 (inactive)
COc1cc2nc(N3CCN(C(=O)C4COc5ccccc5O4)CC3)nc(N)c2cc1OC (stereo unspecified),log fold change Tl+ flux,F380Y,-0.351 (active)
same,log fold change Tl+ flux,F380Y/beta1,-0.143 (active)
NS(=O)(=O)Cc1noc2ccccc12,log fold change Tl+ flux,F380Y,0.00455 (inactive)
same,log fold change Tl+ flux,F380Y/beta1,-0.0156 (inactive)
C[C@@H]1C[C@H]2[C@@H]3CCC4=CC(=O)C=C[C@]4(C)[C@@]3(F)[C@@H](O)C[C@]2(C)[C@H]1C(=O)CO,log fold change Tl+ flux,F380Y,0.0533 (inactive)
same,log fold change Tl+ flux,F380Y/beta1,0.0836 (inactive)
CC(C)NCC(O)COc1ccc(COCCOC(C)C)cc1 (stereo unspecified),log fold change Tl+ flux,F380Y,0.0667 (inactive)
same,log fold change Tl+ flux,F380Y/beta1,0.0784 (inactive)
Oc1ccc(C2CNCCc3c2cc(O)c(O)c3Cl)cc1 (stereo unspecified),log fold change Tl+ flux,F380Y,0.0202 (inactive)
same,log fold change Tl+ flux,F380Y/beta1,-0.0465 (inactive)
O=C1CCc2ccc(OCCCCN3CCN(c4cccc(Cl)c4Cl)CC3)cc2N1,log fold change Tl+ flux,F380Y,0.0772 (inactive)
same,log fold change Tl+ flux,F380Y/beta1,0.0377 (inactive)
CN1[C@@H]2CC[C@H]1CC(OC(=O)c1c[nH]c3ccccc13)C2 (stereo partly specified),log fold change Tl+ flux,F380Y,0.0406 (inactive)
same,log fold change Tl+ flux,F380Y/beta1,0.0426 (inactive)
NCC1CCC(C(=O)Oc2ccc(CCC(=O)O)cc2)CC1 (stereo unspecified),log fold change Tl+ flux,F380Y,-0.0268 (inactive)
same,log fold change Tl+ flux,F380Y/beta1,-0.0246 (inactive)
O=C1CC2(CCCC2)CC(=O)N1CCCCN1CCN(c2ncccn2)CC1,log fold change Tl+ flux,F380Y,0.0254 (inactive)
same,log fold change Tl+ flux,F380Y/beta1,0.0242 (inactive)
O=C(O)/C=C/c1ccc(Cn2ccnc2)cc1,log fold change Tl+ flux,F380Y,0.00524 (inactive)
same,log fold change Tl+ flux,F380Y/beta1,0.0144 (inactive)
COc1cc(C)c(Cc2cnc(N)nc2N)cc1OC,log fold change Tl+ flux,F380Y,0.0111 (inactive)
same,log fold change Tl+ flux,F380Y/beta1,0.0334 (inactive)
Cc1nc2ccc(CN(C)c3ccc(C(=O)N[C@@H](CCC(=O)O)C(=O)O)s3)cc2c(=O)[nH]1,inhibition,[1]; at 0.5 µM,29.7% (inactive)
same,inhibition,"[1]; measured here: inhibition with BGB combination, at 0.05 µM",-4.8%
same,inhibition,"[1]; measured here: inhibition with cisplatin combination, at 0.05 µM",1.64%
same,inhibition,[2]; at 0.5 µM,-17.1% (inactive)
same,inhibition,[2]; [9],-12.9%
same,inhibition,"[2]; measured here: combination with cisplatin, at 5 µM",-18.4%
same,inhibition,[3]; at 0.5 µM,44.2% (inactive)
same,inhibition,"[3]; measured here: BGB combination, at 0.5 µM",26.6%
same,inhibition,"[3]; measured here: BGB combination, at 5 µM",17.5%
same,inhibition,"[3]; measured here: cisplatin combination, at 0.5 µM",47.7%
same,inhibition,"[3]; measured here: cisplatin combination, at 5 µM",45.6%
same,inhibition,"[4]; BGB combination, concentration series, at 5 µM",48.7%
same,inhibition,[4]; at 0.5 µM,42.1% (inactive)
same,inhibition,"[4]; cisplatin combination, concentration series, at 5 µM",59.8%
same,inhibition,[5]; at 0.5 µM,-0.43% (inactive)
same,inhibition,"[5]; measured here: combo with BGB IC20, at 0.5 µM",3.56%
same,inhibition,"[5]; measured here: combo with cisplatin IC20, at 0.5 µM",0.651%
same,inhibition,[6]; at 0.5 µM,-1.53% (inactive)
same,inhibition,"[6]; cisplatin combination, at 0.5 µM",4.81%
same,inhibition,"[6]; cisplatin combination, at 5 µM",-0.041%
same,inhibition,"[6]; measured here: BGB IC40 combination 0.05 uM, at 0.05 µM",-15.2%
same,inhibition,"[6]; single agent, at 5 µM",-10.4%
same,inhibition,[7]; at 0.5 µM,-20.8% (inactive)
same,inhibition,"[7]; cisplatin combo, at 5 µM",14%
same,inhibition,"[7]; measured here: BGB IC40 combination, at 0.05 µM",-41.8%
same,inhibition,[7]; [9],-4.37%
same,inhibition,"[7]; single agent, at 5 µM",-40.1%
same,inhibition,[8]; at 0.5 µM,-1.83% (inactive)
same,inhibition,"[8]; measured here: with BGB IC20 combination, at 0.5 µM",13.9%
same,inhibition,"[8]; measured here: with cisplatin IC20 combination, at 0.5 µM",-9.68%
same,inhibition,"[8]; single agent, at 0.05 µM",0.207%
same,inhibition,"[8]; single agent, at 5 µM",28.5%
same,log fold change Tl+ flux,F380Y,-0.025 (inactive)
same,log fold change Tl+ flux,F380Y/beta1,-0.0237 (inactive)
